Measurements: PubChem BioAssay (NCI)
Compounds without any hit were thinned out: in the full panel of roughly 79,000, 15% have a hit. Active and inactive are the calls of the source. Rule as the data show it: active = growth inhibition above about 70%; inactive = the rest.

Columns and labels:
[1] = NCI Yeast Anticancer Drug Screen. Data for the rad52 strain (AID 147);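 also: 0% = growth of vehicle-treated control cultures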; conditions: S. cerevisiae rad52 mutant growth inhibition, hits give high values
Summary of the method: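 Screen used a yeast mutant impaired in DNA repair. After compound exposure, growth was measured. Values reflect inhibition compared with vehicle-treated cells.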

[2] = NCI Yeast Anticancer Drug Screen. Data for the wt1 strain (AID 149);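 also: 0% = growth of vehicle-treated wt1 cultures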; conditions: S. cerevisiae wt1 strain (SPY 50644) growth inhibition, hits give high values
Summary of the method: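 wt1 strain grown with compound or vehicle; inhibition taken from the growth difference.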

[3] = NCI Yeast Anticancer Drug Screen. Data for the rad50EPP+ strain (AID 151);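 also: 0% = growth of vehicle-treated control cultures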; conditions: S. cerevisiae rad50 mutant strain, hits give high values
Summary of the method: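 Exposing the rad50EPP+ strain to each compound, growth was compared with vehicle-only cultures to give inhibition.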

[4] = NCI Yeast Anticancer Drug Screen. Data for the mgt1 strain (AID 153); conditions: S. cerevisiae mgt1 mutant growth inhibition, hits give high values
Summary of the method: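 Genetically defined yeast (mgt1) treated with compound; inhibition of growth expressed against vehicle-treated controls.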

[5] = NCI Yeast Anticancer Drug Screen. Data for the rad50 strain (AID 155);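 also: 0% = growth of vehicle-only cultures of the same strain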; conditions: S. cerevisiae rad50 strain growth inhibition, hits give high values
Summary of the method: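 DNA repair mutant yeast, compound exposure, growth read-out; inhibition is taken relative to vehicle.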

[6] = NCI Yeast Anticancer Drug Screen. Data for the mec2-1 strain (AID 157); conditions: S. cerevisiae mec2-1 strain, hits give high values
Summary of the method: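 Readout is yeast growth inhibition, normalised to vehicle-treated controls, in the mec2-1 strain exposed to compound.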

[7] = NCI Yeast Anticancer Drug Screen. Data for the rad14 strain (AID 159);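 also: 0% = growth of vehicle-treated control cultures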; conditions: S. cerevisiae rad14 strain growth inhibition, hits give high values
Summary of the method: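 DNA repair-defective yeast, compound-exposed; % growth inhibition derived by comparison with vehicle-treated controls.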

[8] = NCI Yeast Anticancer Drug Screen. Data for the sgs1 mgt1 strain (AID 161);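 also: 0% = growth of cultures given vehicle only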; conditions: S. cerevisiae sgs1 mgt1 strain, hits give high values
Summary of the method: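 This yeast growth screen uses a strain with defined DNA-repair lesions; compound-treated growth is compared with vehicle-treated growth.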

[9] = NCI Yeast Anticancer Drug Screen. Data for the CLN2oe strain (AID 163);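 also: 0% = growth of vehicle-only control cultures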; conditions: S. cerevisiae CLN2oe strain, hits give high values
Summary of the method: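 Values reflect how much compound exposure reduced yeast growth, referenced to vehicle-exposed cells. Assay organism is a strain with a defined genetic change affecting cell-cycle control.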

[10] = NCI Yeast Anticancer Drug Screen. Data for the cln2 rad14 strain (AID 165);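 also: 0% = growth equal to vehicle treated cultures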; conditions: S. cerevisiae cln2 rad14 strain, hits give high values
Summary of the method: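 Relative to vehicle controls, growth inhibition of compound-treated cln2 rad14 yeast was recorded.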

[11] = NCI Yeast Anticancer Drug Screen. Data for the bub3 strain (AID 167); conditions: S. cerevisiae bub3 mutant strain, hits give high values
Summary of the method: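 In this screen, a yeast mutant lacking normal mitotic checkpoint function is challenged with compound. Relative growth versus vehicle gives the inhibition value.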

[12] = NCI Yeast Anticancer Drug Screen. Data for the wt2 strain (AID 169);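 also: 0% = growth of vehicle-treated yeast cultures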; conditions: S. cerevisiae wt2 strain growth inhibition, hits give high values
Summary of the method: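 Values express reduction in yeast growth under compound treatment, referenced to vehicle-treated cells.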

[13] = NCI Yeast Anticancer Drug Screen. Data for the mlh1 strain (AID 171);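 also: 0% = growth of vehicle-treated control cultures of the same strain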; conditions: S. cerevisiae mlh1 strain growth inhibition, hits give high values
Summary of the method: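 Steps: expose the defined-mutant yeast strain to compound; expose a parallel culture to vehicle; measure growth; express compound effect as inhibition relative to the vehicle culture.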

[14] = NCI Yeast Anticancer Drug Screen. Data for the sgs1 strain (AID 173);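 also: 0% = growth of vehicle-only control cultures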; conditions: S. cerevisiae sgs1 mutant, hits give high values
Summary of the method: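 Treat defined-mutant yeast with compound; measure growth; calculate inhibition relative to vehicle-treated cells.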

[15] = NCI Yeast Anticancer Drug Screen. Data for the rad18 strain (AID 177); conditions: S. cerevisiae rad18 mutant growth inhibition, hits give high values
Summary of the method: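 A genetically defined yeast mutant impaired in DNA damage repair was treated with test compounds, then its growth was measured against cultures receiving vehicle alone.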

[16] = NCI Yeast Anticancer Drug Screen. Data for the mlh1 rad18 strain (AID 175); conditions: S. cerevisiae mlh1 rad18 strain growth inhibition, hits give high values
Summary of the method: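 Test agents were incubated with a yeast strain of defined genotype (DNA damage repair defect). Inhibition of growth was derived by comparison with vehicle-exposed cultures.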

[17] = at 5.0 µM (retest, dose inferred, filed as 0.5)
[18] = at 50.0 µM (retest, dose inferred, filed as 5.0)

Measured: growth inhibition

C(=C\c1ccccc1)/COc1ccccc1C(N1CCOCC1)n1nc2ccccc2n1 (stereo not drawn)
inactive: [1]; at 1.2 µM 3% | [1]; at 3.7 µM 3% | [1]; at 11.0 µM 13% | [2]; at 1.2 µM 32% | [2]; at 3.7 µM 36% | [2]; at 11.0 µM 33% | [3]; at 1.2 µM -5% | [3]; at 3.7 µM 1% | [3]; at 11.0 µM 25% | [3]; at 33.0 µM 64% | [4]; at 1.2 µM 8% | [4]; at 3.7 µM 9% | [4]; at 11.0 µM 20% | [5]; at 1.2 µM -6% | [5]; at 3.7 µM -21% | [5]; [17] -9% | [5]; at 11.0 µM 8% | [6]; at 1.2 µM -19% | [6]; at 3.7 µM -13% | [6]; [17] 3% | [6]; at 11.0 µM -1% | [7]; at 1.2 µM -4% | [7]; at 3.7 µM 0% | [7]; at 11.0 µM 35% | [8]; [17] -1% | [9]; at 1.2 µM 0% | [9]; at 3.7 µM -9% | [9]; at 11.0 µM -10% | [9]; at 33.0 µM 11% | [10]; [17] 11% | [11]; at 1.2 µM 1% | [11]; at 3.7 µM -14% | [11]; [17] 3% | [11]; at 11.0 µM -4% | [12]; at 1.2 µM -4% | [12]; at 3.7 µM 1% | [12]; at 11.0 µM 25% | [13]; at 1.2 µM -2% | [13]; at 3.7 µM -2% | [13]; at 11.0 µM 37% | [14]; at 1.2 µM 23% | [14]; at 3.7 µM 22% | [14]; at 11.0 µM 54% | [15]; at 1.2 µM -2% | [15]; at 3.7 µM -7% | [15]; at 11.0 µM 6%
active: [1]; at 33.0 µM 85% | [1]; at 100.0 µM 97% | [2]; at 33.0 µM 88% | [2]; at 100.0 µM 98% | [3]; at 100.0 µM 95% | [4]; at 33.0 µM 91% | [4]; at 100.0 µM 98% | [5]; at 33.0 µM 96% | [5]; [18] 98% | [5]; at 50.0 µM 98.1% | [5]; at 100.0 µM 97% | [6]; at 33.0 µM 86% | [6]; [18] 95% | [6]; at 50.0 µM 98.8% | [6]; at 100.0 µM 98% | [7]; at 33.0 µM 97% | [7]; at 100.0 µM 98% | [8]; [18] 97% | [8]; at 50.0 µM 97.9% | [9]; at 100.0 µM 93% | [10]; [18] 81% | [10]; at 50.0 µM 91.2% | [11]; at 33.0 µM 86% | [11]; [18] 98% | [11]; at 50.0 µM 98.3% | [11]; at 100.0 µM 97% | [12]; at 33.0 µM 95% | [12]; at 100.0 µM 99% | [13]; at 33.0 µM 93% | [13]; at 100.0 µM 97% | [14]; at 33.0 µM 96% | [14]; at 100.0 µM 99% | [15]; at 33.0 µM 86% | [15]; at 100.0 µM 98%

CN(C)Cc1cc(N=Nc2ccc(Cl)cc2)cc(CN(C)C)c1O
active: [3]; at 100.0 µM 91% | [5]; [18] 73% | [6]; at 50.0 µM 88.9% | [8]; at 50.0 µM 95.2% | [10]; [18] 98% | [11]; [18] 73% | [11]; at 50.0 µM 91.2% | [12]; at 100.0 µM 80% | [16]; [18] 96% | [16]; at 50.0 µM 90.2%
inactive: [1]; at 1.2 µM 8% | [1]; at 3.7 µM 8% | [1]; at 11.0 µM 8% | [1]; at 33.0 µM 16% | [1]; at 100.0 µM 58% | [2]; at 1.2 µM 5% | [2]; at 3.7 µM 4% | [2]; at 11.0 µM 8% | [2]; at 33.0 µM 12% | [2]; at 100.0 µM 63% | [3]; at 1.2 µM -3% | [3]; at 3.7 µM -1% | [3]; at 11.0 µM 15% | [3]; at 33.0 µM 43% | [4]; at 1.2 µM 13% | [4]; at 3.7 µM 12% | [4]; at 11.0 µM 13% | [4]; at 33.0 µM 26% | [4]; at 100.0 µM 13% | [5]; at 1.2 µM 9% | [5]; at 3.7 µM 7% | [5]; [17] -15% | [5]; at 11.0 µM 8% | [5]; at 33.0 µM 10% | [5]; at 50.0 µM 56.8% | [5]; at 100.0 µM 25% | [6]; at 1.2 µM 15% | [6]; at 3.7 µM 17% | [6]; [17] -5% | [6]; at 11.0 µM 16% | [6]; at 33.0 µM 14% | [6]; [18] 47% | [6]; at 100.0 µM 15% | [7]; at 1.2 µM 12% | [7]; at 3.7 µM 13% | [7]; at 11.0 µM 10% | [7]; at 33.0 µM 11% | [7]; at 100.0 µM 34% | [8]; [17] 1% | [8]; [18] 46% | [9]; at 1.2 µM 23% | [9]; at 3.7 µM 22% | [9]; at 11.0 µM 26% | [9]; at 33.0 µM 26% | [9]; at 100.0 µM 18% | [10]; [17] 39% | [10]; at 50.0 µM 44% | [11]; at 1.2 µM 4% | [11]; at 3.7 µM 2% | [11]; [17] 12% | [11]; at 11.0 µM 2% | [11]; at 33.0 µM 5% | [11]; at 100.0 µM 3% | [12]; at 1.2 µM 5% | [12]; at 3.7 µM 5% | [12]; at 11.0 µM 8% | [12]; at 33.0 µM 15% | [13]; at 1.2 µM 14% | [13]; at 3.7 µM 12% | [13]; at 11.0 µM 12% | [13]; at 33.0 µM 10% | [13]; at 100.0 µM 18% | [16]; [17] 4%
